# Results: PubChem BioAssay (NCI)
# This is part of a sample that, as a whole, favours compounds with a hit. Of some 83,000 tested, about 20% had one in any assay.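 Assay: single dose, 48 h. Readout: percent growth (0 = no net growth; negative = cell death). Active: <10.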 Unmarked numbers belong to inactive results. Calls of active or inactive are those of the source.
# Test system: MDA-MB-468 breast
# Experiment: NCI-60 one-dose screen, 48 h (100 = growth as untreated, 0 = no growth, -100 = all killed)
# Conditions: 10 µM unless noted
row,SMILES,growth
1,Cc1cc2ccccc2c[n+]1CC(=O)c1ccc(-c2ccccc2)cc1,13.3%
2,CN(C)c1ccc(/C=C2/C=C(c3ccccc3)OC2=O)cc1,-8.42% (active)
3,COc1cccc(Nc2nc(SC)nc(-c3cccc([N+](=O)[O-])c3)c2C#N)c1,81.2%
4,Cn1cc(-c2csc(-c3ccc(Cl)cc3)n2)c2cccnc21,-69.1% [100 µM] (active)
5,COc1ncc(-c2ccc3ncnc(Nc4cccc(Cl)c4)c3c2)cc1NS(=O)(=O)CCN1CCOCC1,-52.8% (active)
6,CCOC(=O)C1=CN(C)C=C(C(=O)OCC)C1c1cc(Br)c(OCC)c(OC)c1,62.1%
7,O=C1CCC/C=C\C[C@H]2C=C(Cl)C(=O)/C2=C/C[C@H](CCCCC(F)(F)F)OC(=O)CCC/C=C\C[C@H]2C=C(Cl)C(=O)/C2=C/C[C@H](CCCCC(F)(F)F)O1,-72.2% [7.5 µM] (active)
8,Cc1ncc(C(=O)Nc2ccc(CN3CCN(C)CC3)c(C(F)(F)F)c2)cc1C#Cc1cnc(N)c2ccncc12,-36.7% (active)
9,C=CCSc1n[nH]c(-c2cccs2)n1,95.6%
10,CCCCCC(CCCCC)C(=O)O,116%
11,COC(=O)c1cncc(C(=O)Nc2ccc(-n3cnc4ccccc43)cc2)c1,101%
12,O=C1C=C(Cl)C(=O)c2ccccc21,-6.29% (active)
13,Cc1ccc(OCc2occc2C(=O)N2CCOCC2)cc1,103%
14,COc1ccc(C2[C@@H](c3ccccc3)C(=O)N2c2cc(OC)c(OC)c(OC)c2)cc1F (some centres undefined),-4.41% (active)
